Experimental findings from PMC11006913 are described below.

Residue numbers refer to the chain shown, from its start.

What all share (assay): PBM; 200 nM protein, PBS
Holding throughout (conditions): dsDNA, one strand shown

Experiment [1] addresses T1, NKX2-4 (Homo sapiens, UniProt Q9H2Z4 175-261, P217L).
T1 sequence: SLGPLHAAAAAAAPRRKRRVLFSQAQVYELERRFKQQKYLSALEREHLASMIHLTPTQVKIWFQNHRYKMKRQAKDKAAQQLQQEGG

Experiment [2] addresses T2, NKX2-4 (Homo sapiens, UniProt Q9H2Z4 175-261, T231S).
T2 sequence: T1 sequence with L43P, T57S

Experiment [3] has as its target T3, NKX2-4 (Homo sapiens, UniProt Q9H2Z4 175-261).
T3 sequence: T1 sequence with L43P

Experiment [4] concerns the target T4, NKX2-4 (Homo sapiens, UniProt Q9H2Z4 175-261, R246Q).
T4 sequence: T1 sequence with L43P, R72Q

Consider ACCGTCTG, for which the binding signal in experiment [1] is 9.6 upbm affinity estimate (log intensity, higher = more binding, comparable within an allelic series); in experiment [2], 9.59 upbm affinity estimate (log intensity, higher = more binding, comparable within an allelic series); in experiment [3], 9.56 upbm affinity estimate (log intensity, higher = more binding, comparable within an allelic series); in experiment [4] it was 9.61 upbm affinity estimate (log intensity, higher = more binding, comparable within an allelic series).

Take AGGCAGCC: the binding signal in experiment [1] was 9.69 upbm affinity estimate (log intensity, higher = more binding, comparable within an allelic series); in experiment [2], 9.68 upbm affinity estimate (log intensity, higher = more binding, comparable within an allelic series); in experiment [3], 9.68 upbm affinity estimate (log intensity, higher = more binding, comparable within an allelic series); in experiment [4], 9.7 upbm affinity estimate (log intensity, higher = more binding, comparable within an allelic series).

With ACGCAGTG, the binding signal in experiment [1] was 9.7 upbm affinity estimate (log intensity, higher = more binding, comparable within an allelic series); in experiment [2], 9.67 upbm affinity estimate (log intensity, higher = more binding, comparable within an allelic series); in experiment [3], 9.6 upbm affinity estimate (log intensity, higher = more binding, comparable within an allelic series); in experiment [4], 9.5 upbm affinity estimate (log intensity, higher = more binding, comparable within an allelic series).

For the sequence GTCTCGCA, the binding signal in experiment [1] is 9.7 upbm affinity estimate (log intensity, higher = more binding, comparable within an allelic series); in experiment [2] it was 9.57 upbm affinity estimate (log intensity, higher = more binding, comparable within an allelic series); in experiment [3], 9.65 upbm affinity estimate (log intensity, higher = more binding, comparable within an allelic series); in experiment [4], 9.64 upbm affinity estimate (log intensity, higher = more binding, comparable within an allelic series).

Take AGTGCTTA: the binding signal in experiment [1] is 12 upbm affinity estimate (log intensity, higher = more binding, comparable within an allelic series); in experiment [2] it was 12.2 upbm affinity estimate (log intensity, higher = more binding, comparable within an allelic series); in experiment [3], 11.9 upbm affinity estimate (log intensity, higher = more binding, comparable within an allelic series); in experiment [4] it was 12.2 upbm affinity estimate (log intensity, higher = more binding, comparable within an allelic series).

With GCAAGTGC, the binding signal in experiment [1] is 11.9 upbm affinity estimate (log intensity, higher = more binding, comparable within an allelic series); in experiment [2] it was 12.1 upbm affinity estimate (log intensity, higher = more binding, comparable within an allelic series); in experiment [3] it was 11.7 upbm affinity estimate (log intensity, higher = more binding, comparable within an allelic series); in experiment [4] it was 12.2 upbm affinity estimate (log intensity, higher = more binding, comparable within an allelic series).

With ACGCCTTG, the binding signal is 9.82 upbm affinity estimate (log intensity, higher = more binding, comparable within an allelic series) in experiment [1]; 9.81 upbm affinity estimate (log intensity, higher = more binding, comparable within an allelic series) in experiment [2]; 9.74 upbm affinity estimate (log intensity, higher = more binding, comparable within an allelic series) in experiment [3]; 9.73 upbm affinity estimate (log intensity, higher = more binding, comparable within an allelic series) in experiment [4].

Turning to AAAATGCG, the binding signal in experiment [1] is 9.82 upbm affinity estimate (log intensity, higher = more binding, comparable within an allelic series); in experiment [2] it was 9.83 upbm affinity estimate (log intensity, higher = more binding, comparable within an allelic series); in experiment [3] it was 9.74 upbm affinity estimate (log intensity, higher = more binding, comparable within an allelic series); in experiment [4], 9.92 upbm affinity estimate (log intensity, higher = more binding, comparable within an allelic series).

For TCCACTAA, the binding signal in experiment [1] was 11.6 upbm affinity estimate (log intensity, higher = more binding, comparable within an allelic series); in experiment [2], 11.7 upbm affinity estimate (log intensity, higher = more binding, comparable within an allelic series); in experiment [3], 11.5 upbm affinity estimate (log intensity, higher = more binding, comparable within an allelic series); in experiment [4], 11.7 upbm affinity estimate (log intensity, higher = more binding, comparable within an allelic series).

Regarding CGTTGTCC, the binding signal in experiment [1] is 9.74 upbm affinity estimate (log intensity, higher = more binding, comparable within an allelic series); in experiment [2], 9.8 upbm affinity estimate (log intensity, higher = more binding, comparable within an allelic series); in experiment [3] it was 9.79 upbm affinity estimate (log intensity, higher = more binding, comparable within an allelic series); in experiment [4] it was 9.81 upbm affinity estimate (log intensity, higher = more binding, comparable within an allelic series).

Take CCAGTCAC: the binding signal in experiment [1] was 9.45 upbm affinity estimate (log intensity, higher = more binding, comparable within an allelic series); in experiment [2] it was 9.51 upbm affinity estimate (log intensity, higher = more binding, comparable within an allelic series); in experiment [3], 9.45 upbm affinity estimate (log intensity, higher = more binding, comparable within an allelic series); in experiment [4], 9.44 upbm affinity estimate (log intensity, higher = more binding, comparable within an allelic series).

Turning to CGCACGCG, the binding signal in experiment [1] is 9.51 upbm affinity estimate (log intensity, higher = more binding, comparable within an allelic series); in experiment [2], 9.45 upbm affinity estimate (log intensity, higher = more binding, comparable within an allelic series); in experiment [3], 9.53 upbm affinity estimate (log intensity, higher = more binding, comparable within an allelic series); in experiment [4], 9.45 upbm affinity estimate (log intensity, higher = more binding, comparable within an allelic series).

In the case of CCGGCTCA, the binding signal in experiment [1] is 9.54 upbm affinity estimate (log intensity, higher = more binding, comparable within an allelic series); in experiment [2], 9.64 upbm affinity estimate (log intensity, higher = more binding, comparable within an allelic series); in experiment [3], 9.59 upbm affinity estimate (log intensity, higher = more binding, comparable within an allelic series); in experiment [4] it was 9.56 upbm affinity estimate (log intensity, higher = more binding, comparable within an allelic series).

CCCAAACG: the binding signal in experiment [1] is 9.71 upbm affinity estimate (log intensity, higher = more binding, comparable within an allelic series); in experiment [2], 9.8 upbm affinity estimate (log intensity, higher = more binding, comparable within an allelic series); in experiment [3] it was 9.76 upbm affinity estimate (log intensity, higher = more binding, comparable within an allelic series); in experiment [4], 9.88 upbm affinity estimate (log intensity, higher = more binding, comparable within an allelic series).

AGCTCGCG: the binding signal in experiment [1] is 9.6 upbm affinity estimate (log intensity, higher = more binding, comparable within an allelic series); in experiment [2], 9.58 upbm affinity estimate (log intensity, higher = more binding, comparable within an allelic series); in experiment [3] it was 9.62 upbm affinity estimate (log intensity, higher = more binding, comparable within an allelic series); in experiment [4] it was 9.63 upbm affinity estimate (log intensity, higher = more binding, comparable within an allelic series).

Consider CTGCGTCC, for which the binding signal in experiment [1] was 9.76 upbm affinity estimate (log intensity, higher = more binding, comparable within an allelic series); in experiment [2], 9.72 upbm affinity estimate (log intensity, higher = more binding, comparable within an allelic series); in experiment [3], 9.74 upbm affinity estimate (log intensity, higher = more binding, comparable within an allelic series); in experiment [4] it was 9.78 upbm affinity estimate (log intensity, higher = more binding, comparable within an allelic series).

Turning to ACAATGAG, the binding signal in experiment [1] is 11.4 upbm affinity estimate (log intensity, higher = more binding, comparable within an allelic series); in experiment [2], 11.5 upbm affinity estimate (log intensity, higher = more binding, comparable within an allelic series); in experiment [3], 11.3 upbm affinity estimate (log intensity, higher = more binding, comparable within an allelic series); in experiment [4] it was 11.4 upbm affinity estimate (log intensity, higher = more binding, comparable within an allelic series).

As to CGGTCGTA, the binding signal in experiment [1] is 9.63 upbm affinity estimate (log intensity, higher = more binding, comparable within an allelic series); in experiment [2] it was 9.64 upbm affinity estimate (log intensity, higher = more binding, comparable within an allelic series); in experiment [3], 9.66 upbm affinity estimate (log intensity, higher = more binding, comparable within an allelic series); in experiment [4], 9.81 upbm affinity estimate (log intensity, higher = more binding, comparable within an allelic series).
